# Results as given in PubChem BioAssay.
# Records with an inconclusive call do not appear. Active and inactive are the calls of the source.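 Rule for the calls, unless noted: active = viability at or under a set limit in both replicates, limit being median viability minus 3 SD (cut at about 48% in these data, passing the limit was not always enough); inconclusive = at or under the limit in just one replicate; inactive = at or above the limit in both replicates.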
# Columns and labels:
# [1] = reducers of endogenous Her2 protein level, primary screen, SKBR3 breast tumor cells, AlphaScreen, ATP viability (AID 461;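 active = Her2 level under about 52% in both replicate screens, with viability over 70% of control, limit read from the data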;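 for Her2 level: lower value means less Her2 protein in the cells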;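 for viability: percent of carrier control wells set as 100% viability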); settings: 18-24 h, measured here: SKBR3 viability, ATP luminescence, at 10 µM
# [2] = biological target: Receptor tyrosine-protein kinase erbB-2 (Homo sapiens) (UniProt P04626); experiment: as above; settings: 18-24 h, at 10 µM, stronger effect = lower value
# [3] = SK-BR-3 cell growth inhibitors, pilot screen, 24 h, human (AID 572;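 active = viability at or below 10% of carrier control in both of two separate runs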;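 note: compound exposure lasted between 18 and 24 h rather than exactly 24 h; 100% = carrier-treated control wells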); settings: SK-BR-3 viability, CellTiter-Glo luminescence, at 10 µM, stronger effect = lower value
# [4] = HUVEC growth inhibition – cell-based, human, primary screen (AID 575;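 active = viability at or below 30% in both replicate assays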;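 note: 100% = median of untreated cell wells with 0.1% DMSO on each plate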); settings: HUVEC proliferation, CellTiter-Glo luminescence, 72 h; at 10 µM; stronger effect = lower value
# [5] = growth inhibitors of H69AR lung tumor, primary screen, human, duplicate replicates (AID 580); settings: H69AR lung tumor cells viability, ATP luminescence, 72 h; at 10 µM; stronger effect = lower value;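 note: 100% = mean luminescence of untreated wells and 0% = no signal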
# [6] = reversal of MRP1-mediated doxorubicin resistance, pilot screen, H69AR cells, doxorubicin co-treatment (AID 601;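 active = viability loss from added drug above about 55%, and viability with drug at most 40%, in both replicates, limit read from the data, passing the limit was not always enough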); settings: CellTiter-Glo, 72 h, at 10 µM; for differential viability (reversal): stronger effect = higher value
# [7] = 384-well plate pilot, post-Golgi transport modulator project, inhibition of yeast transport mutant growth (AID 636; in the data active = inhibition above about 31%); settings: absorbance 615 nm, about 18 h, stronger effect = higher value
# [8] = growth suppression of yeast trafficking mutant, preliminary HTS, modulators of trafficking downstream of Golgi apparatus project, 1536-format plate, OD 615 nm (AID 637; in the data active = inhibition above about 30%); settings: yeast transport mutant growth, absorbance 615 nm, 18 h; stronger effect = higher value
# [9] = OD615 S. cerevisiae growth inhibition, permissive medium, pilot counter-assay, permissive growth control for S. cerevisiae lifespan shortening project (AID 705;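 active = growth inhibition above 25% in both replicates, a cutoff set 3 SD above the mean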); settings: OD615, 24 h, at 10 µM, stronger effect = higher value
# [10] = Restrictive medium S. cerevisiae growth inhibition, OD615, pilot screen of yeast lifespan reduction project, restrictive growth control (AID 706;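 active = growth inhibition above a set limit, 3 SD over mean compound inhibition, in both replicates, cut at about 43% in these data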;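 note: modified DeaD lifespan yeast strain shifted to restrictive glucose medium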); settings: OD615, 48 h, at 10 µM, stronger effect = higher value
# [11] = viability gain of MRP-1-high H69AR cells under doxorubicin, pilot screen, MRP-1 activator project, CellTiter-Glo, duplicate (AID 807;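 active = viability increase at or above a cutoff of the median across tested compounds plus 3 SD, cut at about 8.5% in these data, passing the limit was not always enough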;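 note: compound pretreatment 18-22 h then 72 h combined with doxorubicin; 0% = doxorubicin alone and 100% = vehicle without doxorubicin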); settings: H69AR viability with doxorubicin, CellTiter-Glo luminescence; at 10 µM; stronger effect = higher value
# [12] = growth suppression of beta-catenin knockout HCT116, pilot screen, human colon tumor cells (AID 823;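 active = cell viability at or below a set limit in both duplicate runs, the limit being the all-compound median minus 4 SD, cut at about 23% in these data, passing the limit was not always enough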;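 note: 0% = wells killed by 20 µM Hyamine and 100% = untreated DMSO cell wells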); settings: CellTiter-Glo, 60 h, at 10 µM, stronger effect = lower value
# [13] = growth suppression of PTEN-deleted HCT116, pilot screen, cell-based, HCT116 clonal line, CellTiter-Glo (AID 824;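 active = viability at or below 27.92% in each of two runs, the all-compound median minus 4 SD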;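 note: 0% = 20 µM Hyamine control and 100% = vehicle cell control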); settings: 60 h, at 10 µM, stronger effect = lower value
# [14] = inhibitors of the yeast RAM network, pilot screen, dse1pr::URA3 reporter, 5-FOA selection (AID 869;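 active = inhibition over a set limit, the all-compound mean plus 3 SD, in both replicate runs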;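 note: 0% = DMSO wells with no growth and 100% = 10 µM 1-NA-PP1 with full growth; RAM network block rescues cells from 5-FOA so hits raise OD615 growth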); settings: S. cerevisiae dse1pr::URA3 5-FOA growth, OD615, 2 d; at 10 µM; stronger effect = higher value; strain carries analog-sensitive mutant Cbk1 kinase
# [15] = RAM signaling pathway blockade in yeast – S. cerevisiae, Pdr1DBD-CYC8 efflux-inhibited sensitized strain, primary screen (AID 1298;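 active = RAM network inhibition above 8.4% in each of two replicates, 3 SD over the compound average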;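 note: 0% = DMSO untreated cells without growth and 100% = 10 µM 1-NA-PP1 full growth; higher means more yeast growth rescued from 5-FOA killing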); settings: S. cerevisiae cbk1-as DSE1-URA3 strain, 5-FOA growth OD615, 2 d; at 50 µM; stronger effect = higher value
# [16] = H69AR cells + 2 uM doxorubicin, measured here: viability with 2 uM doxorubicin, stronger effect = lower value
# [17] = H69AR cells, compound alone cytotoxicity
# Sequence of Receptor tyrosine-protein kinase erbB-2 (Homo sapiens) (P04626 whole entry, looked up): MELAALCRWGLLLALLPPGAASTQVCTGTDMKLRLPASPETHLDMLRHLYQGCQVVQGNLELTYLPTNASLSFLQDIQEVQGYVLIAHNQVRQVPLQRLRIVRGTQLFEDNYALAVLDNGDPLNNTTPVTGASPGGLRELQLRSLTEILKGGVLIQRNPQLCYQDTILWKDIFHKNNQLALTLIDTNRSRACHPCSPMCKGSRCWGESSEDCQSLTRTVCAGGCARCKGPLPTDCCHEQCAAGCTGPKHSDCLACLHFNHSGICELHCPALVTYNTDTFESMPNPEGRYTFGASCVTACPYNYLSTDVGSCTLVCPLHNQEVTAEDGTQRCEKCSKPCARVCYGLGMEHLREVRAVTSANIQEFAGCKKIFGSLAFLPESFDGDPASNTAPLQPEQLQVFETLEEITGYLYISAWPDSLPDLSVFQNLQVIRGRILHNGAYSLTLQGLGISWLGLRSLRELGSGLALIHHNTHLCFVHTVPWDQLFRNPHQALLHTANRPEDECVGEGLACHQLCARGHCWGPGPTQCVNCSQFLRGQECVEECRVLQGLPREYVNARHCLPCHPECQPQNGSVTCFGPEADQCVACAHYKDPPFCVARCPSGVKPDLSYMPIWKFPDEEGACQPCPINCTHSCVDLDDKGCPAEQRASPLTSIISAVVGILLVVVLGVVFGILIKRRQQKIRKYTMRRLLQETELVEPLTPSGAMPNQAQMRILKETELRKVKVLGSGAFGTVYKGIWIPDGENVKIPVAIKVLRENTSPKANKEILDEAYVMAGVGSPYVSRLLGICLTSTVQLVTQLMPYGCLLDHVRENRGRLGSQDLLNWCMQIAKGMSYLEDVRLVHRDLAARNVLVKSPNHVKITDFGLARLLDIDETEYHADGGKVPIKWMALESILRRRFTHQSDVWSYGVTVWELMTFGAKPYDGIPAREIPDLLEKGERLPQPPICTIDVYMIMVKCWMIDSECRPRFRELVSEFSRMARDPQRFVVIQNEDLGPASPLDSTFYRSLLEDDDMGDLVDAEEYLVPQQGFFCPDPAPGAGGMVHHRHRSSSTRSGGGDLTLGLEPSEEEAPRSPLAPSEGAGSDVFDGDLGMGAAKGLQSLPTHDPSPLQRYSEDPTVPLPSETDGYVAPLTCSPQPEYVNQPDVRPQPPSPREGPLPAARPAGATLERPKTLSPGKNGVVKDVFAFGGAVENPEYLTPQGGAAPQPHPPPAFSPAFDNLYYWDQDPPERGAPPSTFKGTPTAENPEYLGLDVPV
compound,measurement,setting,value
COc1ccc(NC(=O)CSc2nc3c(c(=O)n2-c2ccc(F)cc2)SCC3)cc1,viability,[1],100%
same,Her2 level,[2],102% (inactive)
same,viability,[3],100% (inactive)
same,viability,[4],81.3% (inactive)
same,viability,[5],95.5% (inactive)
same,differential viability (reversal),[6]; H69AR cells + 2 uM doxorubicin,3.3% (inactive)
same,viability,[6]; [16],92.2%
same,viability,[6]; [17],95.5%
same,inhibition,[7],-6.27% (inactive)
same,inhibition,[8],-1.15% (inactive)
same,growth inhibition,[9],-8.95% (inactive)
same,growth inhibition,[10],-14.3% (inactive)
same,viability increase,[11],0.22% (inactive)
same,viability,[12],94% (inactive)
same,viability,[13],90.7% (inactive)
same,inhibition,[14],-0.265% (inactive)
same,RAM network inhibition,[15],3.09% (inactive)
COC(=O)CSC1=C(C#N)C(c2ccc(F)cc2)CC(=O)N1 (stereo not drawn),viability,[1],109%
same,Her2 level,[2],105% (inactive)
same,viability,[3],109% (inactive)
same,viability,[4],101% (inactive)
same,viability,[5],80.8% (inactive)
same,differential viability (reversal),[6]; H69AR cells + 2 uM doxorubicin,0.195% (inactive)
same,viability,[6]; [16],80.6%
same,viability,[6]; [17],80.8%
same,inhibition,[7],-4.93% (inactive)
same,inhibition,[8],-4.75% (inactive)
same,growth inhibition,[9],9% (inactive)
same,growth inhibition,[10],-15.4% (inactive)
same,viability increase,[11],-0.35% (inactive)
same,viability,[12],100% (inactive)
same,viability,[13],95.9% (inactive)
same,inhibition,[14],0.905% (inactive)
same,RAM network inhibition,[15],-1.71% (inactive)
CCN1C(=O)c2cccc3c(NC(=O)c4ccc(S(=O)(=O)N(C)C)cc4)ccc1c23,viability,[1],86%
same,Her2 level,[2],95.5% (inactive)
same,viability,[3],86% (inactive)
same,viability,[4],53.6% (inactive)
same,viability,[5],65.9% (inactive)
same,differential viability (reversal),[6]; H69AR cells + 2 uM doxorubicin,-3.87% (inactive)
same,viability,[6]; [16],69.8%
same,viability,[6]; [17],65.9%
same,inhibition,[7],1.79% (inactive)
same,inhibition,[8],-7.17% (inactive)
same,growth inhibition,[9],-11.7% (inactive)
same,growth inhibition,[10],-15.2% (inactive)
same,viability increase,[11],-5.59% (inactive)
same,viability,[12],73.5% (inactive)
same,viability,[13],75.8% (inactive)
same,inhibition,[14],0.195% (inactive)
same,RAM network inhibition,[15],3.52% (inactive)
N#Cc1cc2c(nc1SCC(=O)N1CCCCC1)CCCC2,viability,[1],85%
same,Her2 level,[2],130% (inactive)
same,viability,[3],85% (inactive)
same,viability,[4],88.3% (inactive)
same,viability,[5],87.6% (inactive)
same,differential viability (reversal),[6]; H69AR cells + 2 uM doxorubicin,1.21% (inactive)
same,viability,[6]; [16],86.4%
same,viability,[6]; [17],87.6%
same,inhibition,[7],3.51% (inactive)
same,inhibition,[8],-6.67% (inactive)
same,growth inhibition,[9],-16.8% (inactive)
same,growth inhibition,[10],-1.56% (inactive)
same,viability increase,[11],-1.73% (inactive)
same,viability,[12],93% (inactive)
same,viability,[13],91.3% (inactive)
same,inhibition,[14],3.67% (inactive)
same,RAM network inhibition,[15],2.13% (inactive)
CCN(CC)c1ccc(NC(=O)CN2C(=O)CC(C)(C)S(=O)(=O)c3ccccc32)c(C)c1,viability,[1],102%
same,Her2 level,[2],111% (inactive)
same,viability,[3],102% (inactive)
same,viability,[4],102% (inactive)
same,viability,[5],84.8% (inactive)
same,differential viability (reversal),[6]; H69AR cells + 2 uM doxorubicin,-7.56% (inactive)
same,viability,[6]; [16],92.4%
same,viability,[6]; [17],84.8%
same,inhibition,[7],-4.8% (inactive)
same,inhibition,[8],0.83% (inactive)
same,growth inhibition,[9],-6.69% (inactive)
same,growth inhibition,[10],-16.1% (inactive)
same,viability increase,[11],-4.31% (inactive)
same,viability,[12],63.6% (inactive)
same,viability,[13],78.1% (inactive)
same,inhibition,[14],1.72% (inactive)
same,RAM network inhibition,[15],3.26% (inactive)
Cc1ccc(-c2noc(COc3ccccc3C)n2)cc1,viability,[1],72.5%
same,Her2 level,[2],92% (inactive)
same,viability,[3],72.5% (inactive)
same,viability,[4],102% (inactive)
same,viability,[5],96.9% (inactive)
same,differential viability (reversal),[6]; H69AR cells + 2 uM doxorubicin,10.6% (inactive)
same,viability,[6]; [16],86.3%
same,viability,[6]; [17],96.9%
same,inhibition,[7],-1.2% (inactive)
same,inhibition,[8],1.61% (inactive)
same,growth inhibition,[9],-13.7% (inactive)
same,growth inhibition,[10],-16.5% (inactive)
same,viability increase,[11],3.84% (inactive)
same,viability,[12],93% (inactive)
same,viability,[13],103% (inactive)
same,inhibition,[14],0.065% (inactive)
same,RAM network inhibition,[15],0% (inactive)
Cc1cnc(NC(=O)CSc2nnc(COc3c(C)cccc3C)o2)s1,viability,[1],83%
same,Her2 level,[2],102% (inactive)
same,viability,[3],83% (inactive)
same,viability,[4],79.9% (inactive)
same,viability,[5],87.1% (inactive)
same,differential viability (reversal),[6]; H69AR cells + 2 uM doxorubicin,-6.84% (inactive)
same,viability,[6]; [16],94%
same,viability,[6]; [17],87.1%
same,inhibition,[7],-5.33% (inactive)
same,inhibition,[8],4.83% (inactive)
same,growth inhibition,[9],-10.4% (inactive)
same,growth inhibition,[10],-2.15% (inactive)
same,viability increase,[11],-0.06% (inactive)
same,viability,[12],93.9% (inactive)
same,viability,[13],86.1% (inactive)
same,inhibition,[14],1.23% (inactive)
same,RAM network inhibition,[15],0.63% (inactive)
Cc1nc2ccc(C(=O)c3ccccc3)cc2[nH]1,viability,[1],102%
same,Her2 level,[2],82% (inactive)
same,viability,[3],102% (inactive)
same,viability,[4],110% (inactive)
same,viability,[5],94.2% (inactive)
same,differential viability (reversal),[6]; H69AR cells + 2 uM doxorubicin,2.49% (inactive)
same,viability,[6]; [16],91.7%
same,viability,[6]; [17],94.2%
same,inhibition,[7],-3.64% (inactive)
same,inhibition,[8],0.33% (inactive)
same,growth inhibition,[9],-6.26% (inactive)
same,growth inhibition,[10],2.11% (inactive)
same,viability increase,[11],0.26% (inactive)
same,viability,[12],99.4% (inactive)
same,viability,[13],100% (inactive)
same,inhibition,[14],1.42% (inactive)
same,RAM network inhibition,[15],5% (inactive)
Cc1cccc(Cn2c(SCCN3CCCCC3)nc3c2c(=O)[nH]c(=O)n3C)c1,viability,[1],75%
same,Her2 level,[2],96.5% (inactive)
same,viability,[3],75% (inactive)
same,viability,[4],75.6% (inactive)
same,viability,[5],73.7% (inactive)
same,differential viability (reversal),[6]; H69AR cells + 2 uM doxorubicin,-6.01% (inactive)
same,viability,[6]; [16],79.8%
same,viability,[6]; [17],73.7%
same,inhibition,[7],-1.73% (inactive)
same,inhibition,[8],5.5% (inactive)
same,growth inhibition,[9],-16.1% (inactive)
same,growth inhibition,[10],-11.3% (inactive)
same,viability increase,[11],-2.89% (inactive)
same,viability,[12],92.4% (inactive)
same,viability,[13],83.1% (inactive)
same,inhibition,[14],2.78% (inactive)
same,RAM network inhibition,[15],0.26% (inactive)
